Reference: PubChem BioAssay
Where “and” joins values, the source holds several entries; their conditions need not be identical. Equal entries are not always repeated. Inconclusive results are not listed. Calls of active or inactive are those of the source.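 Rule for the calls, unless noted: active = GFP response above 150% of the DMSO level; inconclusive = fewer than 70 events counted for a yeast strain; inactive = the rest.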

Legend:
[1] = yeast TOR pathway RPL19A-GFP modulators, primary screen, cell-based, S. cerevisiae, multiplex flow cytometry (AID 1862; in the data active = percent of DMSO control GFP below about 86%;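 note: lower values mimic rapamycin by blocking the RPL19A rise seen in DMSO cells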); conditions: S. cerevisiae RPL19A-GFP strain, flow cytometry fluorescence, 3 h; at 10 µM; stronger effect = lower value
[2] = modulators of MEP2-GFP levels in yeast, primary screen, S. cerevisiae, multiplex flow cytometry (AID 1867;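 active = GFP response, as percent of the DMSO control, above the screen-wide mean plus 3 SD, about 139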;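 note: median GFP channel fluorescence of barcode-gated MEP2-GFP cells measured by flow cytometry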); conditions: S. cerevisiae MEP2-GFP strain, 3 h, at 10 µM, stronger effect = higher value, 100% means same as DMSO wells
[3] = modulators of CIT2-GFP expression in yeast, primary screen, S. cerevisiae, GFP fusion, multiplex flow cytometry (AID 1870;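 active = percent response above a set limit, the screen-wide mean plus 3 SD, cut at about 130% in these data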;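 note: barcoded CIT2-GFP strain pooled with four other GFP strains with rapamycin as positive control; median GFP fluorescence per well over plate mean of DMSO wells so 100% = DMSO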); conditions: 3 h, at 10 µM, stronger effect = higher value
[4] = modulators of LAP4-GFP expression in yeast, primary screen, S. cerevisiae, multiplex flow cytometry (AID 1873;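 active = GFP signal, as percent of the solvent control, above the screen mean plus 3 SD, about 149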); conditions: 3 h, at 10 µM, stronger effect = higher value
[5] = modulators of AGP1-GFP expression in yeast TOR pathway, primary screen, cell-based, multiplex flow cytometry, S. cerevisiae (AID 1887;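 active = GFP signal above the screen-wide mean plus 3 SD, that is over about 124.5% of the solvent control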;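 note: AGP1-GFP fusion strain of S. cerevisiae within a five-strain barcoded multiplex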); conditions: 3 h, at 10 µM, stronger effect = higher value
[6] = RPL19A-GFP modulators, yeast TOR pathway, confirmation, cell-based, S. cerevisiae, flow cytometry, cherry picks, mother/daughter gates (AID 2270;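 active = GFP response below 50% of the DMSO control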); conditions: S. cerevisiae RPL19A-GFP strain, 3 h, at 10 µM, stronger effect = lower value, 100 = same GFP as DMSO wells
[7] = LAP4-GFP expression modulators in yeast, confirmation, cell-based, cherry picks, flow cytometry, mother/daughter gates (AID 2271;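 active = GFP response above 150% of the DMSO control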;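 note: ratio of sample to DMSO plate mean so 100% equals DMSO level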); conditions: S. cerevisiae LAP4-GFP strain, 3 h, at 10 µM, stronger effect = higher value, 100 means same as DMSO control
[8] = modulators of MEP2-GFP levels in yeast, confirmation, S. cerevisiae, flow cytometry GFP, cherry picks (AID 2272;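 active = GFP response above 150% of the DMSO control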;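 note: ratio of well signal to plate DMSO mean so 100% equals DMSO level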); conditions: S. cerevisiae MEP2-GFP strain, 3 h, at 10 µM, stronger effect = higher value
[9] = modulators of CIT2-GFP expression in yeast, confirmation, S. cerevisiae, GFP fusion, cherry picks, mother/daughter gates (AID 2274); conditions: S. cerevisiae CIT2-GFP strain, flow cytometry, 3 h, at 10 µM, stronger effect = higher value
[10] = inhibitors of CD8+ T cell-vesicle binding, pilot screen, LFA-1/ICAM-1 modulator project, MLPCN validation set, flow cytometry (AID 2523;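 active = response below a set limit, under 55% cells CD8-positive and vesicle-bound, and CD8 cells' 90th-percentile brightness under 279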;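 for vesicle binding response: mean PE anti-B7-1 fluorescence of CD8+ cells relative to row control; 100% = QL9-loaded vesicles with DMSO vehicle in the same plate row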); conditions: 2C mouse CD8+ T cells, at 7 µM, stronger effect = lower value; double positive events: measured here: CD8+/vesicle+ event percentage
[11] = target: Integrin beta-1 (Homo sapiens) + Integrin alpha-4 (Homo sapiens) (UniProt P13612+P05556); assay: inhibition of HUTS-21 binding to VLA-4, pilot screen, VLA-4 allosteric modulator project, U937 cells, HUTS-21 mAb, flow cytometry, validation set (AID 2674;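 active = inhibition above 50%, about 3 SD of the validation set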;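 note: antibody binding induced by the VLA-4 ligand LDV present at three times its Kd; 0% = LDV ligand with antibody and no compound and 100% = antibody without LDV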); conditions: HUTS-21 LIBS mAb binding, at 6.7 µM, stronger effect = higher value, binding induced by LDV ligand
[12] = superoxide lowering in aged yeast cells, pilot screen, validation compound set (AID 2706;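 active = superoxide response below 65% of plate, a cut near 3 SD across the whole screen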;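 note: yeast exposed to compound for one week at 30 degrees C before staining; 100% = mean of all compound wells on the same plate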); conditions: S. cerevisiae aging, superoxide DHE fluorescence; at 10 µM; stronger effect = lower value
[13] = target: Beta-adrenergic receptor kinase 1 (Homo sapiens) (UniProt P25098); assay: GRK2 binders displacing RNA aptamer, biochemical, validation, human GRK2, bead flow cytometry (AID 488806;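 active = aptamer binding inhibition above 30%, about 3 SD of noise from non-fluorescent compounds; inactive = inhibition at or below 30%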); conditions: bead-bound GRK2, FAM-aptamer displacement, at 10 µM, stronger effect = higher value
[14] = target: Beta-2 adrenergic receptor (Homo sapiens) (UniProt P07550); assay: beta2AR agonists driving receptor internalization, pilot screen, cell-based, FAP fluorogen, flow cytometry, validation set (AID 504459;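 active = percent response above 42, roughly 3 SD of non-fluorescent test compounds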;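 note: agonist-driven loss of surface beta2AR via internalization measured by FAP dye flow cytometry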); conditions: Am2.2-beta2AR cells, FAP surface receptor flow cytometry; at 10 µM; stronger effect = higher value
[15] = target: AP-2 complex subunit beta (Homo sapiens) (UniProt P63010); assay: inhibitors of arrestin peptide binding to AP2, pilot screen, biochemical, validation set, GST-AP2 beads, flow cytometry (AID 504541;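 active = inhibition above 54%, about 3 SD of non-fluorescent compounds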;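 note: AP2 carries R879A mutation and is captured from E. coli lysate; bead-bound FITC arrestin peptide fluorescence measuring arrestin peptide binding to AP2; 0% = DMSO wells and 100% = excess unlabeled arrestin peptide control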); conditions: FITC arrestin peptide, at 10 µM, stronger effect = higher value, AP2 beta2 appendage fragment, R879A mutant
[16] = yeast V-ATPase proton transport modulators, S. cerevisiae, pHLuorin, HTS validation (AID 504600; in the data active = response above about 15%;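 note: plate controls were DMSO for no effect and reference compound for full effect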); conditions: S. cerevisiae pHLuorin cytosolic pH, at 10 µM, stronger effect = higher value
[17] = tested on: anti-desmoglein-3 scFv antibody binding to human DSG3; assay: inhibitors of anti-DSG3 scFv binding to DSG3, pilot screen, biochemical, validation compound set, bead-based, flow cytometry (AID 588368;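 active = binding below the plate cutoff, the plate median minus 3 SD, with a reading above zero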;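 note: signal is the median channel fluorescence of bead-bound GFP antibody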); conditions: Protein G beads, DSG3-Fc, scFv-GFP binding, at 10 µM, stronger effect = lower value
[18] = inhibitors of fungal efflux pumps CDR1, CDR2, MDR1, pilot screen, validation compound set, multiplex, phenotypic (AID 588506;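 active = efflux inhibition above 0.42, the validation set average plus 4 SD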;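 note: Nile Red retained in cells so higher fluorescence means more efflux inhibition; 0 = negative control wells and 1 = enniatin B 25 µM full block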); conditions: S. cerevisiae pump-expressing triplex, Nile Red efflux flow cytometry; at 10 µM; stronger effect = higher value; the pumps come from Candida albicans
[19] = target: ATP-binding cassette sub-family B member 6 (Homo sapiens) (UniProt Q9NP58); assay: ABCB6 transporter inhibitors, pilot screen, K562-ABCB6 cells, flow cytometry, validation set (AID 588550;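 active = inhibition above the screen-wide mean plus 3 SD, about 51%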;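 note: 0% = DMSO wells and 100% = benzethonium chloride 70 µM positive control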); conditions: K562-ABCB6 porphyrin accumulation, 1 h, at 10 µM, stronger effect = higher value
[20] = promoters of myeloid differentiation in arrested cells, primary screen, cell-based, GFP/MAC1 double positive, flow cytometry, validation set (AID 588685;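 active = differentiation response of at least 50%, scaled between solvent and reference control, from cells with both markers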;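 note: compound exposure lasts four days before antibody staining and flow analysis; 0% = DMSO wells and 100% = 5 µM fulvestrant positive control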); conditions: ER-HoxA9 marrow cells, stronger effect = higher value, normalized: vehicle 0, fulvestrant 100
[21] = measured here: daughter cell gate
[22] = measured here: mother cell gate
[23] = measured here: mother cell gate response
[24] = measured here: daughter cell gate response

Chain of Beta-adrenergic receptor kinase 1 (Homo sapiens) (P25098 whole entry, looked up): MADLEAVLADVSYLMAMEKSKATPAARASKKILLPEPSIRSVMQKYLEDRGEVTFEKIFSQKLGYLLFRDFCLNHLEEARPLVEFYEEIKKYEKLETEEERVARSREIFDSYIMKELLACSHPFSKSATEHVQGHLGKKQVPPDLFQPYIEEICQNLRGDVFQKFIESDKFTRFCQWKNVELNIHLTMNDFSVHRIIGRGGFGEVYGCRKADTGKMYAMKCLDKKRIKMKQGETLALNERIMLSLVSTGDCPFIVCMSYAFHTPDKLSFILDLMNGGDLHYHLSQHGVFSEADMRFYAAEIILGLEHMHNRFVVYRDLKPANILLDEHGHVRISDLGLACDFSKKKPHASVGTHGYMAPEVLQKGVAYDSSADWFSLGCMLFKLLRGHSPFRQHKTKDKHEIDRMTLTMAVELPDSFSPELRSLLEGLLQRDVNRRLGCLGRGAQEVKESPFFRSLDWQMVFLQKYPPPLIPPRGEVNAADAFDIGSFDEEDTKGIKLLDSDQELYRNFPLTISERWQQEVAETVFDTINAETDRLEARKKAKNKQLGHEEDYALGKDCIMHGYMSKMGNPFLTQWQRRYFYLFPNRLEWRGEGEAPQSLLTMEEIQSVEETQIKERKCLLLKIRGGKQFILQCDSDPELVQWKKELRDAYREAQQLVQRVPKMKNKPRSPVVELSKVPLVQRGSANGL
Chain of AP-2 complex subunit beta (Homo sapiens) (P63010 whole entry, looked up, the tested form may be a part, one chain of several): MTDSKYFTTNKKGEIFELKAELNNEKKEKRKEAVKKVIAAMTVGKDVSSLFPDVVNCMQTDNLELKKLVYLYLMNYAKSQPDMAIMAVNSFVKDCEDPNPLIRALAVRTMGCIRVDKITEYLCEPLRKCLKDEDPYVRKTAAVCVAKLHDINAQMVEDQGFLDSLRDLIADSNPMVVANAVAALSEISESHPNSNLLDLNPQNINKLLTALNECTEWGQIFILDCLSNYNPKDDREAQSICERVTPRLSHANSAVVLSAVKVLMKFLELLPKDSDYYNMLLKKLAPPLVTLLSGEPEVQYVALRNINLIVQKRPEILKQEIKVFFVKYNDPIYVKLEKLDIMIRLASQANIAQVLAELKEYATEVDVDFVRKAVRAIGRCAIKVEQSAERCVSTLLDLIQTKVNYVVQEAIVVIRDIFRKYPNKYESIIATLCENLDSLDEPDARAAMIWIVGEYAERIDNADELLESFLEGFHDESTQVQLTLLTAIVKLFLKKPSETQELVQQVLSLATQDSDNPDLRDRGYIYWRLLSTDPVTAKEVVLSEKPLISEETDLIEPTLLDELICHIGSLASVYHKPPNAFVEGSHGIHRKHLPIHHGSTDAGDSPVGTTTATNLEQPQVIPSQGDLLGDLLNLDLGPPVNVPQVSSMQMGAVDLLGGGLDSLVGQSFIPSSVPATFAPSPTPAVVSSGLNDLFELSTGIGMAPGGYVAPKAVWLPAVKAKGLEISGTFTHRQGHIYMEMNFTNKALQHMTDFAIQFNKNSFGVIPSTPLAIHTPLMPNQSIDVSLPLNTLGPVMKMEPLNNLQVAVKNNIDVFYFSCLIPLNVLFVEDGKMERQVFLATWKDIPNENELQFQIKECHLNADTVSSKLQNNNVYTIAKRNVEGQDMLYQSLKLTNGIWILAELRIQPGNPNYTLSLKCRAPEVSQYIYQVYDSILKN
Chain of ATP-binding cassette sub-family B member 6 (Homo sapiens) (Q9NP58 whole entry, looked up): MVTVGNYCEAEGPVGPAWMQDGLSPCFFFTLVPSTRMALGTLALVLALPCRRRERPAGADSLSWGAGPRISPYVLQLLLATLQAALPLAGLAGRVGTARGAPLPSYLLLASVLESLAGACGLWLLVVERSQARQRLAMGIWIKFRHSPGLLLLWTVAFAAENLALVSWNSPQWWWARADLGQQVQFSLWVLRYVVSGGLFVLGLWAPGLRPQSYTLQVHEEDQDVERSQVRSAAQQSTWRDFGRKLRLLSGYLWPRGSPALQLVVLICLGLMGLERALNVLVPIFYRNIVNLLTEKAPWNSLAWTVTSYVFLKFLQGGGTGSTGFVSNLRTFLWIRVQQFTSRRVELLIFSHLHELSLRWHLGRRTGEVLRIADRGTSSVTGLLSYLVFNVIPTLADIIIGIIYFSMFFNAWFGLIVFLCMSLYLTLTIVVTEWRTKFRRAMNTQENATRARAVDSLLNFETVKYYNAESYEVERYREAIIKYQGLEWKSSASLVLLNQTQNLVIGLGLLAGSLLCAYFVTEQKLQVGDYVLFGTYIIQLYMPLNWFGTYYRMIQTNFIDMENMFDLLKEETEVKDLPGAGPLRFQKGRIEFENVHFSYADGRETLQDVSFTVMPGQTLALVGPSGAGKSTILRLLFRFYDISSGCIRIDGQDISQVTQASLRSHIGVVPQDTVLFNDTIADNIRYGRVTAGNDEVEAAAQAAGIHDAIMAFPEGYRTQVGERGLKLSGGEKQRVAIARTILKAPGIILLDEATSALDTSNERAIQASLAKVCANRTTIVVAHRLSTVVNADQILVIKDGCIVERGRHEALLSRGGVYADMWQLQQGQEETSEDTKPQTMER
Chain of Integrin beta-1 (Homo sapiens) + Integrin alpha-4 (Homo sapiens) (P05556 whole entry, looked up): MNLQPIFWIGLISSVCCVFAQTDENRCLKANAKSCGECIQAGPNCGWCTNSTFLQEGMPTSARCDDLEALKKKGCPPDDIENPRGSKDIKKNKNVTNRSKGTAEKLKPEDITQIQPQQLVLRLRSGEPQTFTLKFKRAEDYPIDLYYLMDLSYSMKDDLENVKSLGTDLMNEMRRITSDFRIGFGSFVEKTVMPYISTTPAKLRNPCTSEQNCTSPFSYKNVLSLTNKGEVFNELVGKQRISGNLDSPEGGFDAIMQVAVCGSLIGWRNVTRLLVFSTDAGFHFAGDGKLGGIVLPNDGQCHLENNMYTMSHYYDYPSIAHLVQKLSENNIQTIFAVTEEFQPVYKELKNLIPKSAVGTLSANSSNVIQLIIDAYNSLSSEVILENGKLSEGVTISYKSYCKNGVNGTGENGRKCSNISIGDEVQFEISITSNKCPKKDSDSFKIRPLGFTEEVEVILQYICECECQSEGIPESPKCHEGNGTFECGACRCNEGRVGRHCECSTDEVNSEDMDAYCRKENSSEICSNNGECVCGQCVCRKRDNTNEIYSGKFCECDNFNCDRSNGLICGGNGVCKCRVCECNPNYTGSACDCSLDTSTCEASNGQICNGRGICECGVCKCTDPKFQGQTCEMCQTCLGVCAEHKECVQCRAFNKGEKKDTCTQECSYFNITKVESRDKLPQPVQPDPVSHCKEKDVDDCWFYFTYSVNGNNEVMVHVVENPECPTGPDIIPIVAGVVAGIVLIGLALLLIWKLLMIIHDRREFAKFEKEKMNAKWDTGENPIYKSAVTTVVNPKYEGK
Chain of Integrin beta-1 (Homo sapiens) + Integrin alpha-4 (Homo sapiens) (P13612 whole entry, looked up): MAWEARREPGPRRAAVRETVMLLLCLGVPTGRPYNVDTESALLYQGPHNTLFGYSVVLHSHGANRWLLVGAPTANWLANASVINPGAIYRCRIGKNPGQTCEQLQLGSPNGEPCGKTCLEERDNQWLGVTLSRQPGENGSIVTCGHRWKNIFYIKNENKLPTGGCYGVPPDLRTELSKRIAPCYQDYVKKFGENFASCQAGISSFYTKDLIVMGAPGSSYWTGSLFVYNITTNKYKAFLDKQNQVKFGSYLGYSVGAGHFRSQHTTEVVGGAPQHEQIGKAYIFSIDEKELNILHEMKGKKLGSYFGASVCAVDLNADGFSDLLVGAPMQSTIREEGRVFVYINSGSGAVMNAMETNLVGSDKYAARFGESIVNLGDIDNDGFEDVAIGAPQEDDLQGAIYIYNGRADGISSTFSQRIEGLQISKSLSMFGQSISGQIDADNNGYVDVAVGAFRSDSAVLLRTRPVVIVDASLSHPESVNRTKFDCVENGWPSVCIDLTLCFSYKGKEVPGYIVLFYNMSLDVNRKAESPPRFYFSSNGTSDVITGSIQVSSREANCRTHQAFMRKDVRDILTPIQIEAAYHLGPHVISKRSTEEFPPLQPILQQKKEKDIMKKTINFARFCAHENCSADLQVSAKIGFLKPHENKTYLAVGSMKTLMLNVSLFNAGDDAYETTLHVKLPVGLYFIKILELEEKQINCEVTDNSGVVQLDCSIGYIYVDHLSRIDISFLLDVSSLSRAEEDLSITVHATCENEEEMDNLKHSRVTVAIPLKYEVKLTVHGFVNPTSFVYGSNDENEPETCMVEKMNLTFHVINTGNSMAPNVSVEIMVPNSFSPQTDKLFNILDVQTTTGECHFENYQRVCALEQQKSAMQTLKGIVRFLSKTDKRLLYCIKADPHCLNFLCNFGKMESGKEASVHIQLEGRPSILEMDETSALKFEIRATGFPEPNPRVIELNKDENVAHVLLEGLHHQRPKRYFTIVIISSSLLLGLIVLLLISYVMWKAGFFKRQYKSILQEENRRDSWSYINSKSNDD
Chain of Beta-2 adrenergic receptor (Homo sapiens) (P07550 whole entry, looked up): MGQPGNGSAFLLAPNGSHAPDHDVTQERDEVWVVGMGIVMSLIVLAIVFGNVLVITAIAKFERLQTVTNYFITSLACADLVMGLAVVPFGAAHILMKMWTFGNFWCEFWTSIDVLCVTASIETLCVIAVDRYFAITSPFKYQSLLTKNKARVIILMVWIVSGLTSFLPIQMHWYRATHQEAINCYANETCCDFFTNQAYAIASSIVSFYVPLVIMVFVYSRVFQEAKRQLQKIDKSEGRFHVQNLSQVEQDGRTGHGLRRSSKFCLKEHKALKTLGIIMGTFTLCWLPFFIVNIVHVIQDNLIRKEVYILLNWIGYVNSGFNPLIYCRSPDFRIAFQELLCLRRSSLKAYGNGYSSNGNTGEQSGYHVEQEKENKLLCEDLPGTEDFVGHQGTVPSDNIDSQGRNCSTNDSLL

O=[N+]([O-])c1ccc(O)c2ncccc12
99.2%: GFP response vs DMSO [6, 22]
59.9%: double positive events [10]
245%: GFP response relative to DMSO [7, 23]
active: GFP response vs DMSO [4] 375% | GFP response, % of DMSO [5] 152% | GFP response relative to DMSO [7] 274% | superoxide response (% of plate) [12] 56.6% | response [16] 65.3%
inactive: percent of DMSO control GFP [1] 99.7% | GFP response vs DMSO [2] 122% | percent response of DMSO control [3] 81.5% | GFP response vs DMSO [6] 104% | GFP response vs DMSO [8] 120% | GFP response, % of DMSO [9] 138% | vesicle binding response [10] 159% | inhibition [11] -1.12% | aptamer binding inhibition [13] 0% | response [14] -20% | inhibition [15] -6.92% | binding (% of control) [17] 83.2% | efflux inhibition (fraction of control) [18] -0.13 | inhibition [19] 1% | differentiation response [20] -3.02%
99.8%: GFP response vs DMSO [6, 21]
121%: GFP response, % of DMSO [9, 21]
126%: GFP response, % of DMSO [9, 22]

CS(=O)(=O)Nc1cccc(C(=O)CC2(O)C(=O)Nc3ccc(Br)cc32)c1 (centres undefined)
inactive: percent of DMSO control GFP [1] 85.9% | GFP response vs DMSO [4] 139% | GFP response vs DMSO [6] 101% | GFP response relative to DMSO [7] 98.2% | GFP response vs DMSO [8] 99% | GFP response, % of DMSO [9] 100% | vesicle binding response [10] 34.1% | inhibition [11] -10.8% | superoxide response (% of plate) [12] 112% | aptamer binding inhibition [13] 4% | response [14] -1.29% | inhibition [15] 50% | response [16] -8.12% | binding (% of control) [17] 101% | efflux inhibition (fraction of control) [18] 0.08 | inhibition [19] 7% | differentiation response [20] 5.13%
90.2%: GFP response, % of DMSO [9, 21]
active: GFP response vs DMSO [2] 150% | percent response of DMSO control [3] 142% | GFP response, % of DMSO [5] 129%
92.4%: GFP response vs DMSO [6, 21]
96.2%: GFP response vs DMSO [6, 22] | GFP response relative to DMSO [7, 23]
57.6%: double positive events [10]
90.7%: GFP response, % of DMSO [9, 22]
95.9%: GFP response relative to DMSO [7, 24]

C[C@]12CCC(=O)C=C1CC[C@@H]1[C@@H]2[C@@H](O)C[C@@]2(C)[C@H]1CC[C@]2(O)C(=O)COC(=O)CCC(=O)O
96.4% and 98.1%: GFP response vs DMSO [6, 21]
101% and 94.9%: GFP response vs DMSO [6, 22]
91.1% and 100%: GFP response relative to DMSO [7, 23]
43.7%: double positive events [10]
92.3% and 97.3%: GFP response, % of DMSO [9, 22]
103% and 97.6%: GFP response relative to DMSO [7, 24]
94.8% and 99.1%: GFP response, % of DMSO [9, 21]
inactive: percent of DMSO control GFP [1] 104% | GFP response vs DMSO [2] 108% | percent response of DMSO control [3] 110% | GFP response vs DMSO [4] 119% | GFP response, % of DMSO [5] 108% | GFP response vs DMSO [6] 98% and 96.4% | GFP response relative to DMSO [7] 97.4% and 99.2% | GFP response vs DMSO [8] 100% | GFP response, % of DMSO [9] 96.5% and 98.3% | vesicle binding response [10] 165% | inhibition [11] -9.57% | superoxide response (% of plate) [12] 98.2% | aptamer binding inhibition [13] 0% | inhibition [15] -8.58% | response [16] 10.6% | binding (% of control) [17] 99.5% | efflux inhibition (fraction of control) [18] -0.16 | inhibition [19] 10% | differentiation response [20] -26%

C[C@]12CCC(=O)C=C1CC[C@@H]1[C@@H]2[C@@H](O)C[C@@]2(C)[C@H]1CC[C@]2(O)C(=O)CO
102%: GFP response vs DMSO [6, 21]
98.7%: GFP response relative to DMSO [7, 24]
inactive: percent of DMSO control GFP [1] 108% | GFP response vs DMSO [2] 105% | percent response of DMSO control [3] 111% | GFP response vs DMSO [4] 105% | GFP response, % of DMSO [5] 111% | GFP response vs DMSO [6] 104% | GFP response relative to DMSO [7] 96.2% | GFP response vs DMSO [8] 100% | GFP response, % of DMSO [9] 104% | vesicle binding response [10] 165% | inhibition [11] 10.9% | superoxide response (% of plate) [12] 99.2% | aptamer binding inhibition [13] -2% | inhibition [15] 29.5% | response [16] -1.08% | binding (% of control) [17] 95.4% | inhibition [19] 3% | differentiation response [20] -18%
99.7%: GFP response, % of DMSO [9, 21]
58.4%: double positive events [10]
98.3%: GFP response relative to DMSO [7, 23]
104%: GFP response vs DMSO [6, 22]
105%: GFP response, % of DMSO [9, 22]
